Shown are actives, neighbours in structure and some others; about 6.9% of the full set was active somewhere.
JMJD2A Tudor inh: inhibitors of human JMJD2A Tudor domain | Potency, µM (highest dose often 114 µM), for the others: at the top dose activity change, negative = inhibition, most hits filed as inhibitors | AID 504339 | AlphaScreen JMJD2A-Tudor / H3K4me3 peptide binding | 4.4% of 390,000 active | O75164; further: on the % scale 0 is the no-effect control and ±100 the full control effect; nearly all actives have a fitted effect of over 50% in size
L3MBTL1 block: blocks human L3MBTL1; AlphaScreen L3MBTL1–H3K9me1 peptide binding; Q9Y468; Potency, µM (titrated, usually from 57.1 µM), for inactives: at the top dose activity, negative = inhibition, most hits filed as inhibitors; 0.66% of 230,000 active; further: on the % scale 0 is the no-effect control and ±100 the full control effect; nearly all actives have a fitted effect of over 60% in size
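AlphaScreen proximity signal between nickel-chelate acceptor and streptavidin donor beads (final 10 ug/mL) reports binding of 50 nM L3MBTL1 to 75 nM biotin-H3 K9me1 peptide; complex incubated with compounds 30 min at room temperature; cefsulodin titration as control.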
HP1b binding inh: blocks HP1-beta chromodomain binding to methylated histone tails. P83916. AlphaScreen HP1-beta / biotin-H3K9me3 peptide binding. Potency, µM (highest dose often 114 µM), inactives show at the highest dose activity change, negative = inhibition, most hits filed as inhibitors. 0.56% of 390,000 active; further: nearly all actives have a fitted effect of over 70% in size
Target sequence (P83916 whole entry, looked up): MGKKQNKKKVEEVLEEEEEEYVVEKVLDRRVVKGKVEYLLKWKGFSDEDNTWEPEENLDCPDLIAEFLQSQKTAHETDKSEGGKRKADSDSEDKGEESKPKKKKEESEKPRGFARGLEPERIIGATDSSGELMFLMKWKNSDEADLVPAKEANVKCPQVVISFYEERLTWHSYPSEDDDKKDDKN
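Compound inhibition of the preformed complex between 50 nM HP1-beta and 50 nM biotinylated H3K9me3 peptide was read by AlphaScreen. Buffer was PBS pH 7.4 with 0.01% Tween-20. Incubations ran 30 min at room temperature, with 10 ug/mL donor/acceptor beads.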
BAZ2B block: inhibitors of human BAZ2B bromodomain. Q9UIF8. AlphaScreen BAZ2B-H3K14Ac peptide displacement. Potency, µM (top dose mostly 114 µM), for inactives: top-dose activity change, negative = inhibition, usual class: inhibitors. 4.4% of 360,000 active. AID 504333; further: on the % scale 0 is the no-effect control and ±100 the full control effect; nearly all actives have a fitted effect of over 60% in size
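AlphaScreen displacement of biotin-H3(5-23)K14Ac peptide (50 nM final) from BAZ2B (50 nM final) in PBS pH 7.4, 0.01% Tween-20; complex preformed 30 min RT, then compounds (top 110 uM) 30 min RT, beads 20 min dark.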
PLK1 PBD block: blocks phosphopeptide binding to human PLK1 polo-box domain. P53350. Plk1 PBD binding of FITC phosphopeptide, fluorescence polarization. Potency, µM, for inactives: max response, negative = inhibition, usual class: inhibitors. 2.8% of 360,000 active; further: series mostly up to about 57 µM; on the % scale 0 is the no-effect control and ±100 the full control effect; nearly all actives have a fitted effect of over 65% in size
VDR inh: vitamin D3 receptor (human) inhibition | VDR-SRC2-3 peptide fluorescence polarization, 2 h | Potency, µM, without a hit: max response, negative = inhibition, actives largely listed as inhibitors | 0.93% of 400,000 active | AID 504847; further: on the % scale 0 is the no-effect control and ±100 the full control effect
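Measured by FP: displacement of SRC2-3 coactivator peptide from VDR by library compounds, following a two-hour ambient incubation.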
TbPYK inh: Trypanosoma brucei pyruvate kinase inhibition, cherry-pick confirmation; recombinant TbPYK, Kinase-Glo ATP luminescence; AID 720569; 67% of 890 active; shares compounds with PLK1 PBD block; Potency, µM (doses to about 76.9 µM), without a hit: at the highest dose activity change, negative = inhibition, actives largely listed as inhibitors; further: on the % scale 0 is the no-effect control and ±100 the full control effect; nearly all actives have a fitted effect of over 70% in size
TbPYK orthogonal: orthogonal confirmation of Trypanosoma brucei pyruvate kinase inhibitors | recombinant TbPYK, ADP-Glo luminescence, 60 min | 62% of 890 active | shares compounds with PLK1 PBD block | Potency, µM (top dose mostly 76.9 µM), without a hit: at the top dose activity change, negative = inhibition, hits mostly inhibitors | AID 720584; further: on the % scale 0 is the no-effect control and ±100 the full control effect; nearly all actives have a fitted effect of over 75% in size
An asterisk follows results filed as active; ? = inconclusive; nt = not tested or not shown; [ ] = dose if it differs, or a comment. The call rests on the fitted dose curve; in most records, active means well fitted curve in the direction sought with a large enough effect; inconclusive means small, poorly fitted or top-dose-only effect, or another doubt; inactive means no such curve, though single readings can be large; an effect the other way counts as inactive or inconclusive. Potency means the concentration at half of the fitted maximal effect.

SMILES	JMJD2A Tudor inh	L3MBTL1 block	HP1b binding inh	BAZ2B block	PLK1 PBD block	VDR inh	TbPYK inh	TbPYK orthogonal
Cc1occc1-c1n[nH]c(=S)n1C	-6.8%[11.4 µM]	14.8%	?	-12.6%	?	-7.1%	nt	nt
O=c1c(-c2ccc(Cl)cc2)nc2cnc(N3CCNCC3)nc2n1-c1ccccc1	nt	nt	nt	nt	nt	-19.0%	nt	nt
COc1ccc(Cn2cc(C(=O)c3ccc(C)c(C)c3)c(=O)c3ccccc32)cc1	-19.2%	nt	17.4%	-25.7%	nt	-12.4%	nt	nt
COc1ccc(-n2c(SCC(=O)NCc3ccccc3)nc3n[nH]c(C)c3c2=N)cc1	-12.5%	nt	7.8%	10.0%	nt	8.5%	nt	nt
CCN(CC)C(=O)c1sc2nc(N3CCOCC3)c3c(c2c1N)CCCC3	?	nt	6.5%	-4.3%	?	-11.3%	7.94µM*	4.47µM*
c1ccc(Cc2nn3c(C4COc5ccccc5O4)nnc3s2)cc1 (stereo not drawn)	-32.0%	-7.6%	-31.0%	-22.9%	21.2µM*	-44.1%	?	?
CCN(CC)S(=O)(=O)c1cccc(C(=O)NCC2CCCO2)c1 (stereo not drawn)	-8.1%	nt	27.0%	?	-4.5%	19.2%	nt	nt
Cc1ccc(-n2nc3c(N4CCC(C(=O)N5CCCCC5)CC4)nnc(C)c3c2C)cc1	-15.5%	nt	17.4%	-15.4%	nt	1.7%	nt	nt
Cc1cccc(N2C(=O)C=CC2=O)c1	20µM*	nt	?	nt	29.9µM*	50.1µM*	?	?
Cc1ccc(S(=O)(=O)C=CS(=O)(=O)c2ccc(C)cc2)cc1	nt	nt	nt	nt	2.67µM*	nt	-60.6%	?
O=C(CCN1CCc2ccccc2C(c2ccccc2)C1)c1ccc2c(c1)OCCO2 (stereo not drawn)	?	nt	-12.7%	?	2.99µM*	?	?	?
O=C1c2ccccc2C(=O)c2c1ccc(C(=O)N1CCCCC1)c2NCCO	-18.5%	-5.2%	-22.9%	-5.4%	-5.4%	6.1%	nt	nt
O=C(NCC1CCN(Cc2cccc(Cl)c2)CC1)Nc1ccc(Cl)cc1	-30.4%	nt	42.6%	-38.3%	-4.3%	?	nt	nt
Oc1ccc2c(c1)OCC1(O)Cc3cc(O)c(O)cc3C21 (stereo not drawn)	20µM*	nt	?	nt	?	79.4µM*	2.24µM*	3.16µM*
COc1ccc(CCNC(=O)/C=C/c2ccco2)cc1	31.6µM*	-4.8%	?	?	0.0%	89.1µM*	?	?
Cc1cc(C)c(N=C2CCCN2Cc2ccccc2)c(C#N)c1	54.0%	36.6%	93.9%	42.6%	-6.4%	-0.1%	nt	nt
CC1(C)C(=O)C2C[C@]3(O)C4=CC(=O)OC(c5ccoc5)[C@]4(C)CCC3[C@](C)(C2=O)C1CC(=O)O (stereo partly drawn)	nt	nt	nt	nt	nt	12.9%	nt	nt
COc1cnc(-c2ccccc2)nc1Oc1cccc(C)c1	80.1%	14.4%	169.5%	76.6%	-3.1%	-9.0%	nt	nt
O=C1C=CC(=O)N1c1ccc(Nc2ccccc2)cc1	50.1µM*	nt	?	nt	23.8µM*	?	?	?
O=C1C=CC(=O)N1c1ccc2ccccc2c1	17.8µM*	nt	?	nt	8.44µM*	79.4µM*	25.1µM*	?
CC(=O)O[C@@H]1C[C@H]2C(C)(C)C(=O)C=C[C@]2(C)[C@H]2CC[C@@]3(C)[C@H](c4ccoc4)OC(=O)[C@H]4O[C@]43[C@@]21C	-25.9%	-12.9%	4.6%	-7.5%	-12.0%	-26.5%	nt	nt
COc1ccc(OC)c(C2NC(=O)c3sc(=S)n(-c4ccccc4)c3N2)c1 (stereo not drawn)	-31.3%	?	14.2%	?	?	89.1µM*	2µM*	2.51µM*
O=C(CSc1nc(=O)n(Cc2ccco2)c2c1CCC2)Nc1cccc(F)c1	-25.0%	nt	4.6%	-16.1%	nt	-5.4%	nt	nt

Compound activity (PubChem BioAssay)
